# Source: the supplement of paper PMC6555819
# Tested on: PXR homodimer (NR concentration 270 nM)
# Experiment: PBM binding z-score (relative to random genomic background probes); higher = stronger binding; sequences stand for … in GC…GCGATTGACAGCGTAGAATGAAGG
# Summary of the method: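 Probes were double-stranded and carried 34-nt variable regions with direct-repeat seeds, single-nucleotide variants, half-site ablations and random human genomic background sequences, printed on custom Agilent 4×180K protein-binding microarrays. Arrays were incubated 1 h with ligand-free nuclear receptor dimers in PBS pH 7.4, 2% milk, 0.02% Triton X-100, 1 mM DTT, 0.2 mg/mL BSA and 0.4 mg/ml salmon testes DNA. Antibodies against each partner (one per run) detected binding, and scanned fluorescence was regression-normalized. Binding z-scores use the random background probes as reference.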
row,Sequence,PBM binding z-score
1,TCATATAGGTAACCAGGTGAAAGTCCGTAAGTTA,0.506
2,TGAATGAGGCTATAAGATCAGGGAACGTTGCAAA,-0.512
3,CCGACTGGGCCAAGGTTACCATAACGCACAGCCA,-0.166
4,AGAATGAGGTTATTAAGGTCAGGGAATTGCGGTC,11.1
5,CCTTACGAGTCACGAGGTTATAGCACGACGAGCG,0.811
6,GCTATTAGTTGAAAGGGCCACCGAATGATTCTCG,-0.184
7,GCTATTAGTTGAAAGGGCAACCGCATGATTCTCG,0.17
8,CCTGCTTGGTCATGGTCAGCTAATCTACAGTATG,-0.228
9,CAAACTAGGTCACAGAGTTCAAAGTCCGTGCGTA,14.2
10,CGTCAAAGTTCACGGTAACGTAACAGAAAGCAGC,2.72
11,ATCTCTAGGTAAAGATAATTCAGTGAATGCAAAT,0.504
12,GGAACAAGGGCATTCGAGTTGATAGCATGGCGAT,0.975
13,CCTACTGGGGCATAAGGTTACCATAAGCCAGCCC,0.0136
14,GATACAGGGTCAAGGCCAGAGCACGCGTATTGAT,0.352
15,CCTAGTTGGTCAAGGTCACTCACGCTATAGGTAC,2.8
16,TAGCCTGGGTCATTGGGCCAGTATAGTACGCATC,-1.02
17,ATCTCTAGTTAAAAGTTCAGTGAATCCCGAGGAT,2
18,TCTGCTAGGTCAGTGGGTCAGCTAACGAGCTGCC,-0.958
19,CCTTACGGGTCACGAGGTTTTAGCACGACGAGCG,-0.106
20,GCTTACGGGTCAAAGGCTATAGCATGAATAGAAT,0.0124

row,Sequence,PBM binding z-score
1,AGAATGAGGTTATTAAGTTCAGGGAATTGCGGTC,13.8
2,ACAGACAGGTGATGAAGGTAACTCCGGCTATCAT,-0.1
3,ATCTCTAGGTAACAAGTTCAGTGAAAGAGAGGAC,2.41
4,CGTCCAAGGTCAAACGTCAGTGAAGAGATGACGG,0.834
5,AGTCACAGTTCAGGACGAGGTAACGTAAAGCACG,0.45
6,ACAGACAGGTGAGTGAAGGTAGCTCAGCTGGACG,-0.525
7,TTACCAAGGTGAAAGGTCGTTGGTGCACGCCTTG,0.449
8,GCTGCTAGGTCAACTCATGGTCAGCTAAAGCTCG,-0.544
9,CGCACTAGGTCAAGGACAGTGAATCTCCGCACGC,0.0235
10,CCAACTAGGTCATCCAGGACAGTGAATACATTGA,1.63
11,GCATATAGGTAGTACAAGGTGAAAGTCCGATTGT,0.176
12,GTGCCAAGGTGAATAGGTCGTTGATGAGTAGGCG,0.19
13,CGTCCAAGGTCAATGCTATGTCAGTGAAAGCATT,0.424
14,CGTCCAAGGTCTATGCTAGGTCAGTGAAAGCATT,-0.113
15,CGAACGAGGGCATGAGTTGATAGAAAATGCCGAT,0.619
16,CGTCCAAGGTGAAAGGTCAGTGAAGAGATGACGG,0.474
17,CAAACTATGTCACAGAGGTCAAAGTCCGTGCGTA,3.31
18,TCTTGAAGATCAAAGGTTAAGAAAGCCGAAGCCT,0.147
19,TTACCAAGGTGATAGGTCGTTGATGCACGCCTTG,-0.14
20,TCTGCTTGGTCAGTTGGTCAGCTAACGAGCTGCC,-1.14
